Assay outcomes (PubChem)
Most compounds without a hit are left out; they make up all but 2.7% or so of the library.
ALOX12 inh = blocks human arachidonate 12S-lipoxygenase | P18054 | purified 12hLO, xylenol orange hydroperoxide absorbance | Potency, µM (series often up to 108 µM), usual class: inhibitors | 580,000 tested, 1.1% active | AID 1671190
Target sequence (P18054 whole entry, looked up): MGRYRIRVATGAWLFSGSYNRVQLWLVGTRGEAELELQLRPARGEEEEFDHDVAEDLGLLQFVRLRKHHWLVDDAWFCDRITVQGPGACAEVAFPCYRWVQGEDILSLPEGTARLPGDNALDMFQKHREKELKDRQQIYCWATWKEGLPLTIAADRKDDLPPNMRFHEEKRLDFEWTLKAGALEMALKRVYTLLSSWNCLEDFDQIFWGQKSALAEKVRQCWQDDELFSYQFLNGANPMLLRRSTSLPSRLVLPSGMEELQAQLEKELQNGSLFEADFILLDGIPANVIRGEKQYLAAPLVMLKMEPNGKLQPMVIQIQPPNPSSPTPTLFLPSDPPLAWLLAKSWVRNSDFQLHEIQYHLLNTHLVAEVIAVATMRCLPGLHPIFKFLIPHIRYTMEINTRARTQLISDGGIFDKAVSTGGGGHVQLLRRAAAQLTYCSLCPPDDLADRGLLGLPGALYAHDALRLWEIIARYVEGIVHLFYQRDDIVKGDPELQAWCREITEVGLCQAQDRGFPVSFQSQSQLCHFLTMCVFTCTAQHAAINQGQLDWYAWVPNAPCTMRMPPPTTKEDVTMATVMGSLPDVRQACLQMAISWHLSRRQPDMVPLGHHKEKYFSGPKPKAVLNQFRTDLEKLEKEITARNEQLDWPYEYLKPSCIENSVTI
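Purified human 12hLO (150 nM final) in 25 mM Hepes, 0.01% Triton X-100, pH 7.0 was preincubated 15 min at room temperature with compound. Then 40 uM arachidonic acid was added, 30 min. Hydroperoxide was read by Fe-XO absorbance ratio 573/405 nm.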
TGFb inhibitor = blocks TGF-b signaling | 410,000 tested, 1.2% active | HepG2 CAGA-GFP TGF-b/SMAD3 reporter, GFP fluorescence, 18 h; TGF-beta stimulated, 500 pg/mL final | Potency, µM (top dose mostly 46.1 µM), usual class: inhibitors; also: nearly all actives have a fitted effect of over 65% in size
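HEPG2 CAGA-GFP reporter cells (1000/well, DMEM with 1% FBS) received compounds, then recombinant TGF-beta at 500 pg/mL final for 18 hours at 37 degrees C. Per-cell GFP summed per well was normalised to unstimulated and stimulated DMSO controls before curve fitting.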
ATXN2 expr inh = ATXN2 expression inhibition. 360,000 tested, 0.72% active. AID 1745845. HEK-293 ATXN2-luciferase reporter, luminescence, 24 h. Potency, µM (series often up to 57 µM), actives largely listed as inhibitors; also: nearly all actives have a fitted effect of over 55% in size
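qHTS (up to 57 uM final) was run with 24 h compound exposure of reporter cells at 37 °C. Each well was multiplexed: SteadyGlo luminescence measured ATXN2-luciferase expression after a fluorogenic Gly-Phe-AFC viability readout (25 uM final).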
ATXN viability = cell viability loss in ATXN counter-screen. Potency, µM (top dose mostly 56.7 µM), most hits filed as cytotoxic. S2 cells (HEK-293 line with an ATXN2-luciferase reporter) viability, CellTiter-Fluor protease fluorescence, 24 h. 400,000 tested, 0.49% active. AID 651635; also: nearly all actives have a fitted effect of over 40% in size
HepG2 viability = kills HepG2 cells in TGF-b inhibitor counter-screen; Potency, µM (doses to about 46.1 µM), actives largely listed as cytotoxic; HepG2 CAGA-GFP viability, ATP luminescence, 18 h; 410,000 tested, 0.76% active; AID 588856
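CellTiter-Glo luminescence gave cytotoxicity after 18 hours at 37 degrees C. The cells were HepG2 CAGA-GFP in 1% FBS DMEM, stimulated with 500 pg/mL TGF-beta after compound addition. %Activity was normalised to no-cell wells (complete cell-killing) and DMSO (no toxicity), and curves were fitted and classified.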
A number is an active result; - = inactive; ? = inconclusive; . = no result shown; [ ] = dose if it differs, or a comment. Calls follow the shape of the dose curve; as a rule, active = well fitted curve in the direction sought with a large enough effect; inconclusive = small, poorly fitted or top-dose-only effect, or another doubt; inactive = no such curve, though single readings can be large; an effect the other way counts as inactive or inconclusive.

SMILES	ALOX12 inh	TGFb inhibitor	ATXN2 expr inh	ATXN viability	HepG2 viability
Cc1ccc(C)n1C1C(=O)N(Cc2ccc(C(C)C)cc2)c2ccc(OC(F)(F)F)cc21 (stereo not given)	16µM	.	.	.	.
CCC1c2ccsc2CCN1C(=O)/C=C/c1sccc1C (stereo not given)	-	.	.	.	.
Cc1ccc(SCc2ccc(C(=O)Nc3ccccc3C(=O)NC(C)C)cc2)cc1	-	-	-	-	-
Cc1nn(-c2ccccc2)c(C)c1C(=O)OCC(=O)Nc1ccccc1F	-	-	-	-	-
NCC1CCN(c2nc3ccccc3c3c2CCCC3)CC1	?	?	?	28µM	13µM
CC(C)OC(=O)c1cccc(C(=O)OCc2ccco2)n1	?	-	-	-	7.1µM
COc1ccc(CCC(=O)Nc2cnc3ccccc3c2)cc1	12.6µM	-	-	-	-
O=C(CCl)Nc1cccc(S(=O)(=O)N2CCCCCC2)c1	-	?	?	25µM	-
CC(=O)CC(C)=Nc1ccc(Br)cc1	-	.	.	.	.
CN(Cc1ccccc1)c1cc2c(c3c1ccn3C)C1CCC2O1 (stereo not given)	?	?	-	-	-
CCCNc1c(NC(=O)c2c(F)cccc2F)c(=O)oc2ccccc12	-	.	.	.	.
O=c1c(Cl)c(Cl)cnn1-c1ccccc1	-	?	?	?	14.1µM
CCCCN(C)C(=O)CSc1c2c(nc3ccc(Cl)cc13)CCCC2	-	?	.	.	-
Cn1cc(CNCC2(COc3ccc(C(F)(F)F)cn3)C[C@@H](O)[C@@H](O)C2)cn1 (stereo not given in full)	18µM	.	.	.	.
COc1ccc(/C=N/NC(=O)c2ccn[nH]2)cc1COc1ccc(Cl)cc1Cl	-	14µM	-	-	-
Cc1cc(Oc2cccc(Cl)c2C#N)ccc1Cl	-	.	.	.	.
COc1ccc(N=c2nc(-c3ccc(C)cc3)n(-c3ccccc3)s2)cc1	.	3.2µM	.	.	-
COc1ccc(C(=O)NCCn2cc(SCc3c(F)cccc3Cl)c3ccccc32)cc1	?	16µM	?	14µM	-
Cc1ccc(CN(CCc2ccccc2)C(=O)c2ccc(C#N)cc2)s1	-	.	.	.	.
CC(=O)c1ccc(O)cc1	-	.	.	.	.
CCN(CC)CC1CCN(C(=O)c2cc(=O)[nH]c3ccccc23)CC1	-	.	.	.	.
N#CC(C(=O)C1CCCCC1C(F)(F)F)c1ccc(C(F)(F)F)cn1 (stereo not given)	-	.	.	.	.
CO/N=C/NC(=O)N1OC[C@@H]2COc3ccc4ccccc4c3[C@@H]21	-	-	-	-	-
COc1cccc(Nc2sc(C(=O)c3ccc(Cl)cc3)c(N)c2C(=O)NCCc2ccc(OC)c(OC)c2)c1	-	?	?	?	-
Cc1cc(Nc2cc(NC(=O)c3c(Cl)cccc3Cl)ccn2)nc(N)n1	-	.	7.69µM	.	.
SMILES	ALOX12 inh	TGFb inhibitor	ATXN2 expr inh	ATXN viability	HepG2 viability
CCC(C)c1ccc(-c2csc(NC(=O)C3CCN(C(=O)c4ccoc4)CC3)n2)cc1 (stereo not given)	-	.	.	.	.
CN(C)CCCN(C(=O)c1ccco1)c1nc2cc3c(cc2s1)OCO3	-	-	14µM	-	-
O=C(O)c1ccc2oc(C(=O)c3ccccc3)cc2c1	-	.	.	.	.
COc1ccc(CCN2C(=O)CSC2=S)cc1OC	?	?	?	22µM	-
CCCCCCn1nc(C(=O)N(C)Cc2cccc(OC)c2)c2ccccc2c1=O	-	.	.	.	.
NC(=O)c1c(NC(=O)c2ccccc2Cl)sc2c1CCC2	28µM	-	.	-	-
Cc1cccc(-c2nc(CSc3nc(C)c(CCO)c(=O)[nH]3)c(C)o2)c1	-	.	.	.	.
CN=c1scc(-c2ccco2)n1/N=C/c1ccc(O)c(O)c1	40µM	-	-	-	-
Cc1ccc(S(=O)c2ccc([N+](=O)[O-])c3nonc23)cc1 (stereo not given)	2µM	?	.	?	-
CN(Cc1ccccc1)C(=O)c1cc(-c2cccc(Cl)c2)n[nH]1	-	.	.	.	.
Cc1ccc(CNc2ncnc3ccc(-c4ccoc4C)cc23)o1	?	16µM	-	-	-
COc1cccc(Nc2sc(C(=O)c3ccc(F)cc3)c(N)c2C(=O)NCc2ccc(C)cc2)c1	?	14µM	.	.	-
CC[C@@]1(c2ccccc2OC)C(=O)N(C(=O)OC)N1C(=O)OC	.	?	-	-	-
